The list is not random: actives were taken first. Their share in the collection is about 3%.
PAFAH1B3 FP inh: blocks human PAF acetylhydrolase 1B catalytic subunit 3; 340,000 tested, 0.28% active; inhibition, % at 3.39 µM; recombinant PAFAH1B3, FP-rhodamine probe, fluorescence polarization;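 active = inhibition above the screen-wide average of all tested compounds plus 3 SD, cut at about 25% in these data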;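 also: 0% = enzyme with DMSO only and 100% = wells lacking PAFAH1B3 protein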
PAFAH2 FP inh: inhibitors of human PAFAH2. Q99487. recombinant PAFAH2, FP-rhodamine activity probe, fluorescence polarization. inhibition, % at 3.39 µM. 340,000 tested, 0.99% active;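 active = inhibition above the mean over all tested compounds plus 3 SD, cut at about 30% in these data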;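 also: inhibitors block probe labeling of enzyme so polarization drops; 0% = enzyme with DMSO and 100% = wells lacking PAFAH2 protein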
PAFAH1B2 FP inh: inhibitors of human PAFAH1B2. recombinant PAFAH1B2, FP-rhodamine activity probe, fluorescence polarization. inhibition, % at 3.39 µM. 340,000 tested, 1.2% active. AID 492953;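 active = inhibition above the mean of all tested compounds plus 3 SD, cut at about 24% in these data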;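 also: 0% = enzyme with DMSO and 100% = wells lacking PAFAH1B2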
PP5 inh: inhibitors of human protein phosphatase 5 (PP5). P53041. purified PP5c, OMFP substrate fluorescence. inhibition, % at 6.7 µM. 320,000 tested, 0.18% active. AID 1987;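 active = inhibition above the campaign's mean inhibition across all tested compounds plus 3 SD, cut at about 9.5% in these data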;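 also: 0% = DMSO only and 100% = 100 µM cantharidin control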
CTSL1 counter: counter-screen for PFM18AAP inhibitors: inhibitors of F. hepatica cathepsin L1; AID 1906; 300,000 tested, 0.49% active; inhibition, % at 5.96 µM; recombinant F. hepatica cathepsin L1, Z-Leu-Arg-MCA fluorescence;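 active = inhibition above the mean of all tested compounds plus 3 SD, set per screening campaign, cut at about 17% in these data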;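 also: 0% = plate median of test compound wells and 100% = 1 µM Z-Phe-Ala-diazomethylketone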
pPAFAH inh: inhibitors of human plasma PAF acetylhydrolase (pPAFAH); recombinant pPAFAH, FP-rhodamine probe fluorescence polarization; inhibition, % at 3.39 µM; 330,000 tested, 1.5% active; AID 463082;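 active = inhibition above the mean inhibition across the screen plus 3 SD, cut at about 25% in these data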;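 also: inhibitors block binding of the rhodamine activity-based probe so polarization drops; 0% = enzyme with DMSO and 100% = wells lacking pPAFAH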
Target sequence (Q13093 whole entry, looked up): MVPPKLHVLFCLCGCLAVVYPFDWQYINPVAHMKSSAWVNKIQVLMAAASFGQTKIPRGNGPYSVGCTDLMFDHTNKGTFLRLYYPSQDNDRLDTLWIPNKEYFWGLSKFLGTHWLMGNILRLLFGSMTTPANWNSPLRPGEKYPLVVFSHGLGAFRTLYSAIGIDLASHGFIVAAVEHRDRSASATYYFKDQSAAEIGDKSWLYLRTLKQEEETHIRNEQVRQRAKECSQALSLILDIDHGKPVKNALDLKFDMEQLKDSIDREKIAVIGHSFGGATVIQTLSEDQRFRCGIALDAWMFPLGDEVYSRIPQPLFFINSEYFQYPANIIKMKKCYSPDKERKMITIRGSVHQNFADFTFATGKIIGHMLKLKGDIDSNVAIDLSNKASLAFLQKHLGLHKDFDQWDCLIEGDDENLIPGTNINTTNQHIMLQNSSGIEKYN
Numbers without * were called inactive; nt = not tested or not shown.

SMILES	PAFAH1B3 FP inh	PAFAH2 FP inh	PAFAH1B2 FP inh	PP5 inh	CTSL1 counter	pPAFAH inh
CCN1C(=O)N(C)C2(c3ccccc3)N(C)C(=O)N(C)C12c1ccccc1 (configuration not stated)	2	5	38*	1	-1	-3
Cc1cc(O)c(C(=O)/C=C/c2ccc(Cl)cc2)c(=O)o1	9	7	3	-9	16	27*
CN(Cc1ccccc1)C(=O)CSc1cc(=O)n(C)c2ccccc12	3	7	-3	1	5	29*
CN1CCN(C2=C(Cl)C(=O)N(c3ccc(Cl)cc3)C2=O)CC1	3	2	-1	1	20*	2
CCN(CC)S(=O)(=O)c1cccc(NC(=O)COC(=O)C2COc3ccccc3O2)c1 (configuration not stated)	0	2	4	2	-11	10
CCCCC1=CC2=CC(=O)C(C)(O)C(=O)C2=CO1 (configuration not stated)	nt	nt	nt	1	0	41*
NNC(=O)c1nn(-c2ccccc2)cc1O	nt	nt	nt	0	5	31*
COc1ccc(CNC(=O)c2cc(=O)c3cc(C)cc(C)c3o2)cc1	3	-5	-1	3	-3	7
Cc1ccnc(NC(=O)c2ccc(OCc3c(C)noc3C)cc2)c1	3	0	3	nt	nt	nt
CCC(C)NS(=O)(=O)c1ccc(OCC(=O)NCc2cccnc2)cc1 (configuration not stated)	10	-4	3	1	-1	13
O=C(OCC(=O)N1CCN(Cc2ccccc2)CC1)c1cc(Cl)ccc1[N+](=O)[O-]	3	9	2	3	nt	2
CC1=C(C#N)C(=O)N(C2CCS(=O)(=O)C2)C(=O)/C1=C\c1ccco1 (configuration not stated)	nt	nt	nt	1	5	93*
O=C(Oc1c(-c2ccccc2)c(=O)n2c3c(cccc13)CC2)c1ccccc1	nt	nt	nt	2	-3	26*
O=C(COC(=O)c1ccco1)Nc1ccc2[nH]c(=O)[nH]c2c1	6	-2	-4	0	nt	-1
Cc1c(C(=O)N2CCOCC2)sc(NC(=O)CCl)c1C#N	2	-9	-1	-3	17*	-8
Cc1ccccc1N=Cc1cc2c(cc1O)OC(N)=C(C#N)C2c1ccccc1 (configuration not stated)	-3	18	-1	2	1	26*
COc1ccc(Cn2nnnc2C(c2cc3cccc(C)c3[nH]c2=O)N2CCN(C)CC2)cc1 (configuration not stated)	-1	-4	29*	-3	0	6
O=c1cccccc1NCc1ccccc1	0	1	3	3	1	18
COc1cc(/C=N/N=C2\CC3CCC2(C)C3(C)C)ccc1O (configuration not stated)	1	4	1	2	-1	0
O=C(c1cc(-c2ccccc2)n[nH]1)N1CCc2c([nH]c3ccccc23)C1c1ccccn1 (configuration not stated)	7	-1	-1	8	1	1
Cc1ccc(C(=O)NNC(=O)C2CCN(S(=O)(=O)c3ccc(Cl)cc3)CC2)cc1	-1	7	26*	1	-4	5
CCOC(=O)N1CCN(C(=O)Nc2cccc3ccccc23)CC1	0	5	-2	1	17*	-1
CC(C)CC1NC(=O)c2cc(Cl)ccc2-n2c1nc1ccc(F)cc1c2=O (configuration not stated)	nt	nt	nt	nt	nt	0
COc1cc(C(C)=O)ccc1COc1ccc(C(=O)OCC(=O)NC2CCS(=O)(=O)C2)cc1OC (configuration not stated)	3	11	6	3	0	2
CC(=O)Nc1ccc(C=NNC(=O)CCCC(=O)NN=Cc2ccc(NC(C)=O)cc2)cc1	5	1	4	nt	nt	nt
SMILES	PAFAH1B3 FP inh	PAFAH2 FP inh	PAFAH1B2 FP inh	PP5 inh	CTSL1 counter	pPAFAH inh
O=C(NCSc1ccncn1)c1ccccc1	0	-3	2	1	11	0
Cc1cc(C)c2nc(NC(=O)c3ccc(OCC4CCCO4)cc3)sc2c1 (configuration not stated)	4	5	-6	-1	-1	1
CCc1cc(C(=O)N2CCN(c3ncccn3)CC2)sc1C	0	7	-3	-1	0	0
CC1Sc2ccc(C(=O)OCc3ccccc3Cl)cc2NC1=O (configuration not stated)	4	10	3	0	7	29*
O=C1OC(Nc2cc(Br)cc3cccnc23)c2ccccc21 (configuration not stated)	69*	22	18	8	98*	30*
O=C(COC(=O)Cc1c(F)cccc1Cl)NCc1ccc2c(c1)OCO2	2	3	4	nt	nt	4
CCc1ccc(S(=O)(=O)/N=C2\C=C(NS(=O)(=O)c3ccccc3)C(=O)c3ccccc32)cc1	6	34*	0	nt	nt	nt
O=C(N[C@@H](Cc1ccccc1)C(=O)OCc1ccccc1)c1nc[nH]c1C(=O)NCc1ccccc1	-6	13	0	5	-2	33*
O=[N+]([O-])c1ccc(CN2CCCCCC2)cc1	6	-6	7	2	0	2
CCN1CCN(c2cc(C)c3cc(NC(=O)c4cc(OC)cc(OC)c4)ccc3n2)CC1	-1	-3	3	2	0	29*
CC1(OC(=O)CCc2ccccc2)C(=O)C=C2C=C(C3CC3)OC=C2C1=O (configuration not stated)	nt	nt	nt	-1	-1	33*
O=C(COc1ccc(Br)cc1)NC(=S)Nc1ccccc1N1CCOCC1	9	-10	26*	3	-1	2
O=C(OCC(=O)N1CCN(C(=O)c2ccco2)CC1)c1cc(-c2ccco2)nc2ccccc12	3	52*	5	2	-5	31*
O=C(O)c1cc(S(=O)(=O)Nc2ccc(N3CCCCC3)cc2)ccc1Cl	6	12	9	1	0	14
O=C(COC(=O)c1cncc(Br)c1)NC1CCCC1	0	5	0	2	-11	-4
Cc1cc(-c2csc(NC(=O)c3ccc(=O)[nH]c3)n2)c(C)n1Cc1ccccc1	9	-14	7	-1	1	31*
C=CCOc1c(Br)cc(/C=N/Nc2ccc(C(=O)O)cc2)cc1OCC	6	16	3	3	7	30*
Clc1ccc(CCNc2nc3ccccc3s2)cc1	1	10	27*	4	3	2
CCn1c2ccccc2c2cc(NC(=O)c3ccccc3-c3ccccc3C(=O)O)ccc21	10	9	12	4	0	33*
CCC1COC(c2cccn2Cc2ccc(Cl)cc2)=N1 (configuration not stated)	1	4	2	1	-9	28*
COc1ccc(C(=O)CCC(=O)N2CCN(c3ccc(C)cc3)C(C)C2)cc1 (configuration not stated)	10	2	2	1	-3	2

High-throughput results (PubChem BioAssay)
